Assay outcomes: PubChem BioAssay, Broad Institute
T cruzi growth-1: inhibitors of T. cruzi proliferation | 5.9% of 77,000 active | T. cruzi beta-gal in NIH3T3, GalScreen luminescence, 90 h | inhibition, % at 8.34 µM | AID 624255;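 active = mean inhibition above about 93%, with at least 55% of replicates each passing it, limit read from the data, passing the limit was not always enough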
Pf Dd2 inh: blocks growth of Plasmodium falciparum Dd2 parasites; 2.3% of 94,000 active; AID 1159554; activity change, % at 10 µM; P. falciparum Dd2 growth, SYBR Green, 72 h; stronger effect = lower value; in the data active = activity change below about -80%
C diff HTS: blocks growth of Clostridium difficile. growth activity, negative = inhibition, % at 16 µg/mL (by protocol). 0.25% of 86,000 active. Clostridium difficile clinical isolate growth, OD600, 24 h; stronger effect = lower value;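 active = mean growth activity at or below -80% and every replicate also at or below -80%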;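 note: 0% = DMSO wells and -100% = levofloxacin 16 µg/mL wells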
T cruzi growth-2: Trypanosoma cruzi proliferation inhibition | shares compounds with T cruzi growth-1 | T. cruzi beta-gal in NIH3T3, GalScreen luminescence, 90 h | inhibition, % at 8.35 µM | 72% of 5,600 active | AID 651739;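 active = mean replicate inhibition above about 95% and at least 55% of replicates individually reaching it, limit read from the data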
T cruzi growth-3: Trypanosoma cruzi proliferation inhibition; 21% of 5,600 active; shares compounds with T cruzi growth-1; T. cruzi beta-gal in NIH3T3, GalScreen luminescence, 90 h; inhibition, % at 2.09 µM;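 active = mean inhibition above about 95%, with at least 55% of replicates also reaching it, limit read from the data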;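 note: plate controls were neutral control median for no effect and positive control median for full effect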
3T3 cytotox: cytotoxicity in mouse NIH/3T3 fibroblasts; 14% of 5,600 active; NIH/3T3 viability, CellTiter-Glo ATP luminescence, 90 h; cytotoxicity (signal decrease), % at 8.35 µM; shares compounds with T cruzi growth-1;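 active = mean signal decrease across replicates above about 35% based on untreated-well scatter, with enough replicates individually passing, limit read from the data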;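 note: 0% = median of neutral control wells and 100% = median of positive control wells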
NIH3T3 tox 2: kills mouse NIH/3T3 fibroblasts | shares compounds with T cruzi growth-1 | NIH/3T3 viability, CellTiter-Glo ATP luminescence, 90 h | inhibition, % at 24.9 µM | 56% of 5,600 active;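 active = mean loss of cell viability signal at or above a set limit, and enough replicates individually reaching it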;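 note: 0% = median of neutral control wells and 100% = median of positive control wells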
* = called active by the depositor. In the library only some 6.8% were active in any assay of this set; here they are far more common.

How did COCCN(C[C@@H]1N[C@@H](CO)[C@@H]1c1ccc(-c2ccc(F)cc2)cc1)C(C)=O do in these assays?
T cruzi growth-1: -55.3; Pf Dd2 inh: -4.9; C diff HTS: 0.8

What do the screens show for `COc1ccc2c3c(n(C)c2c1)[C@H](CO)N(Cc1cccc(F)c1)CC31CN(C(=O)Cc2ccccc2)C1`?
Pf Dd2 inh: inconclusive; C diff HTS: 31.0

What do the screens show for `C[C@@H]1CN([C@H](C)CO)C(=O)c2c(c3ccccc3n2C)-c2ccccc2CO[C@H]1CN(C)S(=O)(=O)c1ccsc1`?
T cruzi growth-1: 106.6*; Pf Dd2 inh: -86.5*; C diff HTS: -2.3; T cruzi growth-2: 104.9*; T cruzi growth-3: 62.5; 3T3 cytotox: -28.4; NIH3T3 tox 2: 1.9

How did CN(C)CC(=O)N[C@H]1CC[C@@H](CCNC(=O)C2CCCCC2)O[C@@H]1CO do in these assays?
Pf Dd2 inh: -7.8; C diff HTS: 1.4

What do the screens show for `C[C@@H]1CN([C@H](C)CO)C(=O)c2cc(/C=C/c3ccccc3)cnc2O[C@@H]1CN(C)C(=O)Nc1ccccc1F`?
T cruzi growth-1: 84.8; Pf Dd2 inh: -33.9; C diff HTS: -2.0

How did Cc1ccc(S(=O)(=O)N(C)C[C@H]2OCCCC[C@@H](C)Oc3ccc(NS(=O)(=O)c4ccc(Cl)cc4)cc3C(=O)N([C@@H](C)CO)C[C@@H]2C)cc1 do in these assays?
T cruzi growth-1: 99.4*; Pf Dd2 inh: -41.2; C diff HTS: 8.2; T cruzi growth-2: 98.2*; T cruzi growth-3: 119.2*; 3T3 cytotox: -20.4; NIH3T3 tox 2: -1.7

Results for CCCN(C)C[C@H]1OCCCC[C@H](C)Oc2ccc(NC(=O)CCC(F)(F)F)cc2C(=O)N([C@@H](C)CO)C[C@H]1C ?
T cruzi growth-1: 13.8; Pf Dd2 inh: -77.1; C diff HTS: 3.1

How did C[C@@H]1CCCCO[C@@H](CN(C)Cc2ccncc2)[C@@H](C)CN([C@@H](C)CO)C(=O)c2cc(NC(=O)NC3CCCCC3)ccc2O1 do in these assays?
T cruzi growth-1: 103.1*; Pf Dd2 inh: -5.4; C diff HTS: 14.5; T cruzi growth-2: 35.3; T cruzi growth-3: 0.7; 3T3 cytotox: -30.6; NIH3T3 tox 2: 3.3

Results for C[C@H]1CN([C@@H](C)CO)S(=O)(=O)c2ccc(C#CCN(C)C)cc2O[C@H]1CN(C)Cc1ccc2c(c1)OCO2 ?
T cruzi growth-1: 103.5*; Pf Dd2 inh: -67.8; C diff HTS: 9.4; T cruzi growth-2: 101.0*; T cruzi growth-3: 52.8; 3T3 cytotox: 12.7; NIH3T3 tox 2: 25.7*

Results for COc1ccc2c3c(n(C)c2c1)[C@@H](CO)N(CC1CC1)CC31CCN(Cc2ccc(F)cc2)CC1 ?
Pf Dd2 inh: -76.8; C diff HTS: 7.7

What do the screens show for `O=C(C[C@@H]1C[C@H]2c3cc(NC(=O)CC4CC4)ccc3O[C@H]2[C@H](CO)O1)NCc1ccncc1`?
T cruzi growth-1: 13.9; Pf Dd2 inh: 24.2; C diff HTS: 0.4

What do the screens show for `COc1ccc(C#Cc2cnc3c(c2)C(=O)N([C@@H](C)CO)C[C@@H](C)[C@@H](CN(C)C(=O)CC2CC2)O3)cc1`?
T cruzi growth-1: 56.4; Pf Dd2 inh: -59.5; C diff HTS: -2.6

Results for Cc1ccccc1S(=O)(=O)N1[C@@H](C#N)[C@@H](c2ccc(C#CC3CCCC3)cc2)[C@@H]1CO ?
Pf Dd2 inh: -71.2; C diff HTS: 17.6

Results for COc1cccc(-c2ccc([C@H]3[C@@H](CO)N4CCCCN(S(=O)(=O)c5cccs5)C[C@H]34)cc2)c1 ?
T cruzi growth-1: 41.0; Pf Dd2 inh: -54.5; C diff HTS: 19.9

How did CC=Cc1ccc2n(c1=O)C[C@H]1[C@H](CO)[C@@H](C(=O)Nc3ccc(-c4ccccc4)cc3)N(C(C)=O)[C@@H]21 (mixture of isomers) do in these assays?
T cruzi growth-1: -0.6; Pf Dd2 inh: 8.0; C diff HTS: 9.2

Results for COc1ccc(S(=O)(=O)N[C@H]2CC[C@@H](CCNC(=O)Cc3ccccn3)O[C@@H]2CO)cc1 ?
T cruzi growth-1: -41.4; Pf Dd2 inh: 14.5

How did Cc1ccc(-c2ccc3c(c2)O[C@@H](CN(C)S(C)(=O)=O)[C@H](C)CN([C@H](C)CO)S3(=O)=O)cc1 do in these assays?
T cruzi growth-1: 102.3*; Pf Dd2 inh: -43.7; C diff HTS: -3.5; T cruzi growth-2: 4.0; T cruzi growth-3: -30.7; 3T3 cytotox: 20.1; NIH3T3 tox 2: 72.1*

How did C/C=C/c1ccc([C@H]2[C@@H](CO)N(CC3CC3)C23CN(C(=O)COC)C3)cc1 do in these assays?
Pf Dd2 inh: -5.4; C diff HTS: -3.2

Results for COc1ccc(NC(=O)Nc2ccc3c(c2)C(=O)N([C@@H](C)CO)C[C@H](C)[C@H](CN(C)C(=O)Cc2ccccc2)OCCCC[C@H](C)O3)cc1 ?
T cruzi growth-1: inconclusive; Pf Dd2 inh: -65.7; C diff HTS: -6.2; T cruzi growth-2: 111.7*; T cruzi growth-3: -3.9; 3T3 cytotox: -10.0; NIH3T3 tox 2: 2.7

Results for COc1ccc2c3c([nH]c2c1)[C@H](CO)N(C(=O)c1ccccc1)CC31CN(S(=O)(=O)c2cccs2)C1 ?
Pf Dd2 inh: -63.2; C diff HTS: -7.6

How did CCCC#Cc1ccc2c(c1)O[C@@H](CN(C)C(=O)CC1CC1)[C@H](C)CN([C@@H](C)CO)S2(=O)=O do in these assays?
T cruzi growth-1: inconclusive; Pf Dd2 inh: -52.6; C diff HTS: -7.3; T cruzi growth-2: 106.1*; T cruzi growth-3: 56.0; 3T3 cytotox: 9.7; NIH3T3 tox 2: 49.3*

What do the screens show for `COc1ccc(NC(=O)Nc2ccc3c(c2)CC(=O)N([C@@H](C)CO)C[C@H](C)[C@@H](CN(C)C(=O)Nc2ccc(C(F)(F)F)cc2)O3)cc1`?
T cruzi growth-1: 2.9; Pf Dd2 inh: -17.2; C diff HTS: -8.5
